Experimental data published in PubChem BioAssay (NCI).
About 83,000 compounds went through this panel and 20% of them were active in at least one assay; those are over-represented in the sample as a whole.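 Note: values are percent growth. 100 is the growth of untreated cells, values between 100 and 0 indicate rising inhibition; between -100 and 0 indicates cell death.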 Unmarked numbers belong to inactive results. The source made the active and inactive calls. The calls were made as follows: active = growth percent below 10; inactive = the rest.

Key:
Experiment in all cases: NCI-60 one-dose screen, 48 h (100 = growth as untreated, 0 = no growth, -100 = all killed)
Conditions in all cases: 10 µM unless noted
[1] = system: NCI-H23 lung
[2] = system: NCI-H226 lung
[3] = system: NCI-H322M lung
[4] = system: HOP-62 NSCLC
[5] = system: NCI-H460 lung
[6] = system: HOP-92 NSCLC
[7] = system: NCI-H522 lung
[8] = system: A549/ATCC NSCLC
[9] = system: 786-0 renal
[10] = system: COLO 205 colon

Row | SMILES | growth [1] | growth [2] | growth [3] | growth [4] | growth [5] | growth [6] | growth [7] | growth [8] | growth [9] | growth [10]
1 | COc1cc(-c2c(-c3ccccc3)c[nH]c2C(=O)NCCCO)c(OC)c2c1OCO2 | 96.3% | 95% | 95.9% | 98.2% | 110% | 97% | 93.9% | 103% | 102% | 114%
2 | CCNc1nc(-c2ccc(Cl)c(OC)c2)c(-c2ccnc(NCCNS(=O)(=O)c3ccc(Cl)cc3)n2)s1 | 26.2% | 20.8% | 44.9% | 21.5% | 17.1% | -2.89% (active) | -25.5% (active) | 27.6% | 6.16% (active) | 26.2%
3 | COc1cccc2cc(N(C)c3ncnc4ccccc34)ccc12 | 15.5% | 46.2% | 48% | 23.3% | 4.58% (active) | 28.1% | -9.69% (active) | 13.5% | 29.5% | -13.8% (active)
4 | N#CC1=C(N)Oc2c(ccc3ccccc23)C1c1cc2ccccc2n2nnnc12 (stereo not given) | 36.6% | 53.6% | 34% | 24.6% | 11.3% | 49.2% | 12.3% | 33.4% | 13.4% | 48.4%
5 | CCOc1ccccc1NC(=O)CCC(=O)OC | 109% | 101% | 96.5% | 94.8% | 108% | 110% | 81.9% | 108% | 91.1% | 103%
6 | CCOC(=O)CC1CSC(N/N=C/c2ccc(O)cc2)=N1 (stereo not given) | 102% | 105% | 98.6% | 91% | 112% | 80.3% | 97% | 102% | 89.9% | 111%
7 | COc1nc2ccccc2cc1/C=C1/C=C(c2ccccc2)NC1=O | 56.3% | 55.4% | 81.3% | 39.2% | 15.7% | 32.5% | 38.5% | 41.7% | 29.5% | 29.3%
8 | Clc1ccc2c(NCCCn3cnc4c(N5CCCC5)nc(Cl)nc43)ccnc2c1 | 98.7% | 102% | 92.7% | 91.5% | 107% | 107% | 91.5% | 96.5% | 96.4% | 88.2%
9 | CC(=O)[C@H]1CC[C@]2(C)[C@@H]1CC[C@@H]1[C@@]3(C)C/C(=C/c4cccnc4)C(=O)C(C)(C)[C@@H]3CC[C@]12C | 78.2% | 81.1% | 91.6% | 115% | 67.3% | 48.8% | 68% | 65.9% | 121% | 64.2%
10 | CC(=O)O[C@H]1C[C@@]2(C)[C@@H](C[C@@H](O)[C@H]3[C@@]4(C)CC[C@H](N5CCCC5)[C@@H](C)[C@@H]4CC[C@@]32C)/C1=C(\CCC=C(C)C)C(=O)O | 95.7% | 94.6% | 101% | 100% | 101% | 83.7% | 91.2% | 102% | 105% | 108%
11 | C=C1/C(=C\C=C2/CCC[C@]3(C)[C@@H]([C@H](C)CCCC(C)(C)O)CC[C@@H]23)C[C@@H](OC(=O)CBr)C[C@@H]1O | 37.7% | 45.2% | 94% | 83.8% | 92.1% | -67.5% (active) | -68.8% (active) | 66% | 6.95% (active) | 19.4%
12 | COc1cc(/C=C2\C(=O)N(CCOc3cc(O)c4c(=O)cc(-c5ccccc5)oc4c3)c3ccccc32)cc(OC)c1O | 77.6% | 90.4% | 90.7% | 68.7% | 66.1% | 80.5% | 60.1% | 85% | 75.6% | 93.3%
13 | CO[C@H]1/C=C/O[C@@]2(C)Oc3c(C)c(O)c4c(O)c(c5c(nc6cc(C)ccn65)c4c3C2=O)NC(=O)/C(C)=C\C=C\[C@H](C)[C@H](O)[C@@H](C)C(O)[C@@H](C)[C@H](OC(C)=O)[C@@H]1C (stereo not given in full) | 99.6% | 96.1% | 97.4% | 3.22% (active) | 114% | 98.7% | 91.1% | 104% | 95.3% | 0.546% (active)
14 | CC(=O)CC(=O)c1ccccc1.[Cu+2] | 97.1% | 114% | 105% | 119% | 110% | 120% | 97.5% | 104% | 107% | 116%
15 | Cc1c(C)c2c(c(C)c1OC(=O)CCC(=O)[O-])CCC(C)(CCCCCCCCCCC[P+](c1ccccc1)(c1ccccc1)c1ccccc1)O2 (stereo not given) | -16.5% (active) | -6.94% (active) | 0.982% (active) | -67.7% (active) | -69% (active) | -82.7% (active) | -25.9% (active) | -2.64% (active) | -49.7% (active) | -52.9% (active)
16 | O=c1c(/C=C/c2c(O)ccc3ccccc23)nnc2sc(-c3cccc([N+](=O)[O-])c3)nn12 | 61.6% | 64.2% | 41.1% | 31% | 26.5% | 65.7% | 86.3% | 45.7% | 57% | 84.4%
17 | CCN1C(=O)N(CC)C2C1NN=c1s/c(=C\c3ccccc3)c(=O)n12 (stereo not given) | 25.6% | 59.1% | 42.6% | 38.2% | 4.35% (active) | 27.3% | -8.72% (active) | 7.65% (active) | 25.1% | -2.49% (active)
18 | Cc1c(CC(=O)Nc2ccccc2)nnn1-c1ccccc1 | 100% | 109% | 105% | 108% | 106% | 108% | 93.4% | 107% | 107% | 112%
19 | C1=C2CCCC3=Cc4ccccc4OC23Oc2ccccc21 | 42.3% | 56.4% | 50.8% | 41.6% | 13.5% | 61.4% | 3.9% (active) | 32.7% | 26.4% | 25.4%
20 | COC(CCP(=O)(c1ccccc1)c1ccccc1)(C(=O)c1ccccc1)c1ccccc1 (stereo not given) | 77.3% | 85.7% | 72.8% | 88% | 50% | -8.84% (active) | 28.9% | 48.1% | 89.4% | 62.4%
21 | COc1cc(C2=Nc3c(N)nc(N)nc3NC(c3cccc(Nc4ccnc5cc(C(F)(F)F)ccc45)c3)C2)cc(OC)c1OC (stereo not given) | 79.5% | 89.5% | 86.9% | 86.3% | 72.5% | 47.9% | 97.1% | 73.6% | 61% | 70.5%
22 | COc1cc(C(=O)c2c(-c3ccccc3)oc3ccccc23)cc(OC)c1O | 43.2% | 52.8% | 53.4% | 38.2% | 13.9% | 55.4% | 40.2% | 47.3% | 35.6% | 123%
23 | Cc1[nH]c(C(=O)Nc2ccccc2OC2CCNC2)c(Cl)c1Cl (stereo not given) | 87.1% | 80.6% | 92.1% | 78.7% | 72.6% | 72.6% | 60.7% | 101% | 68.9% | 83.5%
24 | COc1ccc(-c2nc3cc(C(=O)NC4CCCCC4)ccc3n2C2CCCCC2)cc1 | 92.5% | 115% | 85.8% | 101% | 86.2% | 121% | 73.5% | 89.4% | 88.3% | 73.6%
25 | CCCCC#Cc1c(I)n(C2OC(CO[Si](C)(C)C(C)(C)C)C3OC(C)(C)OC32)c(=O)[nH]c1=O (stereo not given) | 78% | 88.2% | 84.3% | 102% | 107% | -30.5% (active) | 79.9% | 94% | 82.4% | -59.1% (active)
26 | CCCCCCCCCCCCCCCCCCOc1ccccc1CC(=O)OCC[N+]1(C)CCCCC1 | 29.8% | 28.1% | 84.6% | 70% | 62.2% | -9.25% (active) | 33.3% | 42.2% | 31.2% | 55.6%
